# Reference: the supplement of paper PMC12024424
# Counter-ions that a name gives are not always drawn.
# Assays:
# [1] = test system: Staphylococcus aureus Sa2 (MRSA, cystic fibrosis isolate); assay: growth reduction vs untreated control (OD550); higher = stronger antibacterial activity; conditions: 0.1 mM; 24 h
# Protocol: (§1)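 Single-dose screen of the MedChem Express Drug Repurposing Library (0.1 mM, 1% DMSO) against planktonic MRSA S. aureus Sa2 (CF isolate) in TSB in 96-well plates, 37 °C aerobic, 24 h. Assays were run in triplicate and repeated twice.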
# [2] = test system: Staphylococcus aureus Sa2 (MRSA, cystic fibrosis isolate); assay: growth reduction vs untreated control (viable cell count); higher = stronger antibacterial activity; extreme values may be limits of the assay; conditions: 0.1 mM; 24 h
# Protocol: as §1
Compound,growth reduction [1],growth reduction [2]
CNC(=O)c1ccc(Nc2ncc(C(F)(F)F)c(NCc3nccnc3N(C)S(C)(=O)=O)n2)cc1 [Defactinib],96.2%,95%
O=C1Nc2ccc(Cl)cc2[C@@](C#CC2CC2)(C(F)(F)F)O1 [Efavirenz],96.6%,98%
Cc1ccc(C(=O)Nc2ccc(CN3CCN(C)CC3)c(C(F)(F)F)c2)cc1C#Cc1cnc2cccnn12 [Ponatinib],100%,95%
CCOC(=O)Nc1ccc(NCc2ccc(F)cc2)nc1N [Flupirtine (Maleate)],100%,96%
c1cn2cc(-c3ccc4cn[nH]c4c3)nc(Nc3ccc(N4CCOCC4)cc3)c2n1 [Entospletinib],100%,96%
O=C1NCCN1CCN1CCC(c2cn(-c3ccc(F)cc3)c3ccc(Cl)cc23)CC1 [Sertindole],93.6%,97%
COc1cc(C(=O)O)ccc1NC(=O)[C@@H]1N[C@@H](CC(C)(C)C)[C@](C#N)(c2ccc(Cl)cc2F)[C@H]1c1cccc(Cl)c1F [Idasanutlin],100%,100%
CCN(CC)CCN(Cc1ccc(-c2ccc(C(F)(F)F)cc2)cc1)C(=O)Cn1c(SCc2ccc(F)cc2)nc(=O)c2c1CCC2 [Darapladib],100%,100%
CC(C)(C)[C@@H]1NC(=O)O[C@@H]2CCC[C@H]2OC/C=C/C(F)(F)c2nc3ccccc3nc2O[C@@H]2C[C@@H](C(=O)N[C@]3(C(=O)NS(=O)(=O)C4(C)CC4)C[C@H]3C(F)F)N(C2)C1=O [Glecaprevir],100%,100%
O=C(NC1CCN(CCCCC2(C(=O)NCC(F)(F)F)c3ccccc3-c3ccccc32)CC1)c1ccccc1-c1ccc(C(F)(F)F)cc1 [Lomitapide],100%,100%
COC1=C(OC)C(=O)C(CCCCCCCCCC[P+](c2ccccc2)(c2ccccc2)c2ccccc2)=C(C)C1=O [Mitoquinone (mesylate)],100%,100%
C=C[C@@](C)(/C=C/c1ccc(O)cc1)CCC=C(C)C [Bakuchiol],100%,100%
COC(=O)/C=C/C(=O)OCCN1C(=O)CCC1=O [Diroximel fumarate],100%,100%
CCCCCOc1ccccc1/C(=C\SC)n1ccnc1 [Neticonazole],100%,100%
Cc1ccc(NC(=O)c2ccc(CN3CCN(C)CC3)cc2)cc1Nc1nc(-c2cccnc2)cs1 [Masitinib (mesylate)],100%,100%
CCCCCCCCc1ccc(CCC(N)(CO)CO)cc1 [Fingolimod (hydrochloride)],100%,100%
Cc1cc(C)cc([C@@H]2CCCN2Cc2ccc(Oc3ccc(C(N)=O)cc3F)cc2)c1 [Aticaprant],100%,100%
CCCCN(CCCC)CCC(O)c1cc2c(Cl)cc(Cl)cc2c2cc(C(F)(F)F)ccc12 (centres undefined) [Halofantrine hydrochloride],100%,94%
COCCN1CCC(N(Cc2ccc(-c3ccc(C(F)(F)F)cc3)cc2)C(=O)Cn2c(SCc3cccc(F)c3F)cc(=O)c3ccccc32)CC1 [Rilapladib],100%,100%
CC(=O)OCC(=O)[C@@]1(O)CC[C@H]2[C@@H]3CCC4=CC(=O)C=C[C@]4(C)[C@H]3C(=O)C[C@@]21C [Prednisone acetate],97.7%,100%
O=C(NCc1ccc(Oc2ccccc2)cc1)c1nc(-c2cc(Br)c(O)c(Br)c2)no1,95.3%,100%

Compound,growth reduction [1],growth reduction [2]
Clc1ccc(CO/N=C(\Cn2ccnc2)c2ccc(Cl)cc2Cl)c(Cl)c1 [Oxiconazole nitrate],100%,100%
CC(=O)Oc1cc(C)c(OC(C)=O)c2ccccc12 [Vitamin K4],95.5%,97%
CN1C(=O)[C@@H](NC(=O)c2n[nH]c(Cc3ccccc3)n2)COc2ccccc21,90.3%,90%
C=CC[C@@H]1/C=C(\C)C[C@H](C)C[C@H](OC)[C@H]2O[C@@](O)(C(=O)C(=O)N3CCCC[C@H]3C(=O)O[C@H](/C(C)=C/[C@@H]3CC[C@@H](O)[C@H](OC)C3)[C@H](C)[C@@H](O)CC1=O)[C@H](C)C[C@@H]2OC [Tacrolimus (monohydrate)],100%,100%
O=C(NCC12CC3CC(CC(C3)C1)C2)c1cc(CCCNCCCO)ccc1Cl [AZD9056 (hydrochloride)],100%,100%
Cn1ncc(Cl)c1-c1cc(C(=O)N[C@H](CN)Cc2cccc(F)c2)sc1Cl [Afuresertib],100%,100%
Cc1cc(OCCCS(C)(=O)=O)cc(C)c1-c1cccc(COc2ccc3c(c2)OC[C@H]3CC(=O)O)c1 [Fasiglifam],100%,100%
CC[C@H]1[C@@H](O)[C@@H]2[C@H](CC[C@]3(C)[C@@H]([C@H](C)CCC(=O)O)CC[C@@H]23)[C@@]2(C)CC[C@@H](O)C[C@@H]12 [Obeticholic acid],94.4%,98%
Cn1cc(-c2ccncc2)c(-c2ccc(OCc3ccc4ccccc4n3)cc2)n1 [Mardepodect],100%,93%
N#CC(c1ccc(Cl)cc1)c1c(Cl)cc(-n2ncc(=O)[nH]c2=O)cc1Cl (centres undefined) [Diclazuril],100%,100%
CCN(CC)CC#CCOC(=O)C(O)(c1ccccc1)C1CCCCC1 (centres undefined) [Oxybutynin (chloride)],94.3%,91%
Oc1c(Br)cc(Br)c2cccnc12 [Broxyquinoline],100%,100%
CCCSc1nc(N[C@@H]2C[C@H]2c2ccc(F)c(F)c2)c2nnn([C@@H]3C[C@H](OCCO)[C@@H](O)[C@H]3O)c2n1 [Ticagrelor],100%,98%
CNCCC(Oc1ccc(C(F)(F)F)cc1)c1ccccc1 (centres undefined) [Fluoxetine (hydrochloride)],100%,100%
CC(C)(C)CC(C)(C)c1ccc(OCCOCC[N+](C)(C)Cc2ccccc2)cc1 [Benzethonium chloride],100%,100%
N[C@@H]1CC[C@@H](c2ccc(Cl)c(Cl)c2)c2ccccc21 [Dasotraline (hydrochloride)],100%,100%
Clc1ccc(C(c2ccccc2Cl)C(Cl)Cl)cc1 (centres undefined) [Mitotane],100%,100%
CS(=O)(=O)c1cc(F)cc2c3c(n(Cc4ccc(Cl)cc4)c12)[C@@H](CC(=O)O)CC3 [Laropiprant],96.1%,99%
CCc1oc2ccccc2c1C(=O)c1cc(Br)c(O)c(Br)c1 [Benzbromarone],100%,100%
O=C(Nc1ccccc1)c1ccccc1O [Salicylanilide],91.4%,93%
O=C(Nc1ccc([N+](=O)[O-])cc1Cl)c1cc(Cl)ccc1O [Niclosamide],99.8%,100%

Compound,growth reduction [1],growth reduction [2]
Cc1cc(Nc2ncnc3ccc(NC4=NC(C)(C)CO4)cc23)ccc1Oc1ccn2ncnc2c1 [Tucatinib],91.9%,92%
CCc1cc(F)c2nc(N3CCC(NC4CCOCC4)CC3)c(-c3nc(C)no3)c(C)c2c1,100%,93%
CNC(=O)c1cc(Oc2ccc(NC(=O)Nc3ccc(Cl)c(C(F)(F)F)c3)c(F)c2)ccn1 [Regorafenib (Hydrochloride)],100%,100%
CN(C)CCOc1ccc(/C(=C(/CCCl)c2ccccc2)c2ccccc2)cc1 [Toremifene (citrate)],100%,100%
CC(C)C[C@@H](C(=O)N[C@H](C(=O)OC1CCCC1)c1ccccc1)[C@H](O)C(=O)NO [Tosedostat],100%,100%
C[C@H](Nc1cc(-c2cnn(C)c2)cc(Nc2cnccn2)n1)c1ccc(F)cc1 [Ilginatinib],100%,94%
CCCCCNC(=N)N/N=C/c1c[nH]c2ccc(OC)cc12 [Tegaserod (maleate)],100%,100%
Cc1ccc(C(=O)N(CCCN)[C@@H](c2nc3cc(Cl)ccc3c(=O)n2Cc2ccccc2)C(C)C)cc1 [Ispinesib],100%,100%
O=C(NS(=O)(=O)c1ccc(Br)s1)c1ccc(Cl)cc1Cl [Tasisulam],100%,100%
CN1CCCC(CC2c3ccccc3Sc3ccccc32)C1 (centres undefined) [Metixene hydrochloride hydrate],100%,100%
COc1cc(NS(C)(=O)=O)ccc1Nc1c2ccccc2nc2ccccc12 [Amsacrine (hydrochloride)],93.4%,100%
Cc1cccc(/C=N/Nc2cc(N3CCOCC3)nc(OCCc3ccccn3)n2)c1 [Apilimod],100%,93%
C1=N/C2=N/c3ccc(OCCN4CCCC4)c(c3)COC/C=C/COCc3cccc(c3)C(=C1)N2 [Pacritinib],100%,100%
COCCNCCc1cccc(Nc2ncc3c(n2)-c2ccccc2[C@H](c2ccccc2F)C3)c1 [Derazantinib],100%,100%
Cc1ccc(NC(=O)C2(c3ccc4c(c3)OC(F)(F)O4)CC2)nc1-c1cccc(C(=O)O)c1 [Lumacaftor],92.9%,96%
O=c1oc2ccccc2c(O)c1Cc1c(O)c2ccccc2oc1=O [Dicoumarol],100%,100%
Cc1cc([C@H](C)Nc2nccc(N3C(=O)OC[C@@H]3[C@@H](C)F)n2)ncc1-c1ccnc(C(F)(F)F)c1,100%,97%
CCOc1nc2cccc(C(=O)OC(C)OC(=O)OC3CCCCC3)c2n1Cc1ccc(-c2ccccc2-c2nn[nH]n2)cc1 (centres undefined) [Candesartan Cilexetil],100%,100%
Nc1ccn([C@@H]2O[C@H](CO)[C@@H](O)C2(F)F)c(=O)n1 [Gemcitabine (hydrochloride)],100%,100%
Fc1ccc(C(c2ccc(F)cc2)N2CCN(C/C=C/c3ccccc3)CC2)cc1 [Flunarizine (dihydrochloride)],94.4%,98%
